Experimental data taken from PubChem BioAssay (NCI).
The panel holds about 79,000 compounds, 15% with a hit somewhere; the sample as a whole holds those more often. Values without a mark were called inactive. The source made the active and inactive calls. No stated cut-off is given here; in the data, active means growth inhibition above about 70%; inactive means the rest.

Assay: NCI Yeast Anticancer Drug Screen. Data for the rad50 strain (AID 155);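 further: 0% = growth of vehicle-only cultures of the same strain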
Details: S. cerevisiae rad50 strain growth inhibition; at 50.0 µM; stronger effect = higher value
How it was run: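 Readout: growth inhibition relative to vehicle-treated cultures. Compound exposure was carried out in a genetically defined yeast strain deficient in DNA damage repair.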

SMILES	growth inhibition
CCOP(=O)(OCC)C(Cc1ccccc1)N=C(c1ccccc1)c1ccccc1 (centres undefined)	98.6% (active)
CCc1ncnc2cc(OCC3CO3)c(OC)cc12 (centres undefined)	84.3% (active)
CCOC(=O)[C@H]1Nc2ccccc2C2c3ccccc3CC21 (some centres undefined)	84.6% (active)
O=CNc1ccc2c(c1)C(=O)c1ccccc1-2	94.2% (active)
CCOc1ccc2c(c1)c(CC(=O)O)cn2C	32.8%
OC1CSCCCSCCSCCCSC1	12.3%
N#Cc1c(N)[nH]c2ccc(Sc3ccccc3)cc12	46.1%
Cc1ccc(-c2ccc(Nc3c4ccccc4nc4ccccc34)cc2)cn1	97% (active)
c1ccc2c(c1)NC(NC1Nc3ccccc3N1)N2	41.5%
OC(COc1cccc2ccccc12)CN1CCOCC1 (centres undefined)	71.5% (active)
CCC/C(Cl)=N\OC(=O)Nc1ccc(Br)cc1	88.2% (active)
COc1ccc(/C=C2\SC(=S)N(/C=C/c3nc4ccccc4[nH]c3=O)C2=O)cc1OC	57.2%
O=C(NNc1ccnc2cc(Cl)ccc12)/C(=C\c1ccccc1Cl)NC(=O)c1ccccc1	86.1% (active)
CSC1=NNC(SC)=NN1	59.9%
Cc1c(C2=C(Br)C(=O)N(C)C2=O)c(=O)n(C)c(=O)n1C	81.9% (active)
NCCNc1ccc(NCCN)c2c1C(=O)c1c(O)ccc(O)c1C2=O	29.6%
Cn1c(=O)c(-c2ccccc2)c(N=[N+]=[N-])c2ccccc21	82.7% (active)
CCCCCCCCCCCCCCCCCCOCC(O)COP(=O)(O)OCC1OC(n2cc(F)c(=O)[nH]c2=O)CC1O (centres undefined)	87.6% (active)
CCS(=O)(=O)c1ccc(/C=C/C=N/NC(=S)NCC(C)C)cc1	0.25%
CCC(=O)Oc1c(Cl)cc(Cl)c2ccccc12	20.1%

SMILES	growth inhibition
COc1cc2c3c(cccc3c1)C(=O)N(CCN(C)C)C2=O	71.6% (active)
CN(C)c1ccc(C(C#N)=C(C#N)C#N)cc1	88.2% (active)
O=C(CCCN1CCC2(CC1)CC(=O)N(N1CCCCCC1)C2=O)c1ccc(F)cc1	80.8% (active)
O=C1C2C(C(=O)N1c1ccc(OCc3ccccc3)cc1)C1c3ccccc3C2C2CCCCN21 (centres undefined)	80.8% (active)
CCN(CC)CCC(=O)c1ccc(Oc2ccc(F)cc2)cc1	57%
O=Nc1c(NO)ccc2nn(-c3ccccc3)nc12	38%
CC(=O)SCCC[Si](C)(C)CCCSC(C)=O	55.2%
O=C(O)C1CCCCC1c1c2ccc(=O)c(O)c-2oc2c(O)c(O)ccc12 (centres undefined)	77.8% (active)
Cc1ccc(NN(NC(=O)OC(C)C)C(=O)OC(C)C)cc1	23.1%
O=C1c2ccccc2C(=O)c2cc(CBr)ccc21	99.2% (active)
Cc1c(C(Cc2ccccc2N(C)C(=O)/C=C\C(=O)O)c2c[nH]c3ccccc23)c2ccccc2n1C (centres undefined)	87.8% (active)
CC(C)/C(Cl)=N\OC(=O)Nc1ccc(F)cc1	10.7%
O=C1OC(=O)C2CCCC3CCCC1C32 (centres undefined)	39%
CCOC(=O)C(NC(=O)c1ccccc1)(N1CCN(c2cc3c(cc2F)c(=O)c(C(=O)O)cn3C2CC2)CC1)C(F)(F)F (centres undefined)	74.6% (active)
COc1ccc(NC(=S)N/N=C(\c2ccccc2)c2ccccn2)cc1	68.1%
C=CCC1=C(C)C(OC(=O)/C=C/c2ccccc2)CC1=O (centres undefined)	2.25%
NNc1c(F)c(F)cc(F)c1F	24.8%
COP(=O)(OC)/C(=C\C1=CN(C(c2ccccc2)(c2ccccc2)c2ccccc2)CN1)NC=O	98% (active)
COC(=O)c1cc(-c2ccc(C)cc2)[nH]c(=O)c1C#N	86.5% (active)
